Holding throughout (assay): qHTS profiling for inhibitors of Plasmodium falciparum proliferation (AID 504749); also: nearly all actives have a fitted effect of over 60% in size
Common to all, as to conditions: P. falciparum in erythrocytes, SYBR Green DNA, 72 h; series mostly up to 28.7 µM
Background: Quantitative high-throughput screening tests each substance at several concentrations.

One assay relates to CP291. The essentials:
(§1)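 Infected RBCs, 0.3% parasitemia/2.5% Hct final; cpd 72 h, 37 C, 5% CO2; lysis buffer with saponin/triton/SYBR Green I, o/n RT dark; FI 485/535; norm. to artemisinin (0.29 uM) and DMSO.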

In a further assay the test system is CP305. The procedure, abridged:
as §1

Another assay relates to CP315. The essentials:
as §1

The test system of the next assay is CP325. The procedure, abridged: as §1
In the next assay the test system is CP329. The essentials: as §1
The subject of a further assay is CP335. The essentials: as §1
In a further assay the test system is DFO2036. The essentials: as §1
The next assay deals with DIV14. The procedure, abridged:
as §1

A further assay relates to DIV17. The procedure, abridged:
as §1

The test system of the next assay is DIV30. The procedure, abridged:
as §1

A further assay concerns Dd2. The procedure, abridged:
as §1

In another assay the test system is ECU. The essentials:
as §1

For a further assay, the system named is FAB9. The procedure, abridged:
as §1

Another assay deals with GB4. The essentials: as §1
Another assay deals with HB3. The procedure, abridged: as §1
For a further assay, the system named is ICS. The procedure, abridged:
as §1

A further assay relates to JCK. The essentials: as §1
The test system of another assay is N140. The essentials: as §1
The next assay has as its system P93_24. The procedure, abridged:
as §1

The test system of a further assay is CP297. The procedure, abridged: as §1

Records with an inconclusive call do not appear. Calls of active or inactive are those of the source. Calls follow the shape of the dose curve; as a rule, active = well fitted inhibition curve with a large enough effect; inconclusive = small, poorly fitted or top-dose-only effect; inactive = flat fitted curve, though single readings scatter.

Among the data in PubChem BioAssay (NCATS) are Potency values, retold here.
Potency is read from the fitted curve at half-maximal effect.

Consider `Nc1nc2c(ncn2COC(CO)CO)c(=O)[nH]1`, for which the Potency entry with CP291, with CP305, in the assay with CP315, in the assay with CP325, with CP329 and with CP335 was “inactive” each time. In addition, the Potency entry in the assay with DFO2036, in the assay on DIV14, with DIV17, in the assay with DIV30, in the assay on Dd2 and in the assay with ECU was “inactive” throughout. The Potency result in the assay with FAB9, in the assay with GB4, with HB3, in the assay on ICS, in the assay with JCK and with N140 was “inactive” each time. The Potency entry with P93_24 was “inactive”.

Regarding `CN(C)CCCN1c2ccccc2CCc2ccc(Cl)cc21`, the Potency entry with CP305, in the assay on CP315, in the assay with CP325, in the assay with CP329, in the assay with DFO2036 and in the assay on FAB9 was “inactive” throughout. Besides, the Potency result in the assay with HB3 and in the assay with JCK was “inactive” in each case. Moreover, the Potency is 1.51 µM (active) in the assay with DIV14, 3.38 µM (active) with DIV17, 8.49 µM (active) in the assay on GB4 and 10 µM (active) with ICS.

Consider `NC12CC3CC(CC(C3)C1)C2`, for which the Potency result in the assay on CP291, in the assay on CP305, with CP315, with CP325, in the assay on CP329 and in the assay on DFO2036 was “inactive” in each case. Also, the Potency entry in the assay on DIV14, in the assay on DIV17, with DIV30, in the assay on Dd2, in the assay on ECU and with FAB9 was “inactive” in each case. For the same compound, the Potency entry with HB3, in the assay with ICS, in the assay on N140 and in the assay on P93_24 was “inactive” in each case.

For `O=C(c1ccc(F)cc1)C1CCN(CCn2c(=O)[nH]c3ccccc3c2=O)CC1`, the Potency result in the assay with CP297, with CP315, in the assay on CP325, with CP329, with CP335 and in the assay on DFO2036 was “inactive” each time. For the same compound, the Potency entry in the assay on DIV30, in the assay with ECU, in the assay with FAB9, with GB4, in the assay with HB3 and in the assay on ICS was “inactive” throughout. Also, the Potency entry with JCK, in the assay with N140 and in the assay on P93_24 was “inactive” in each case.

Take `COc1ccc(CCN(C)CCCC(C#N)(c2ccc(OC)c(OC)c2)C(C)C)cc1OC` (configuration not stated): the Potency entry in the assay on CP297, in the assay with CP325, with DFO2036, with DIV14, in the assay on ECU and in the assay on FAB9 was “inactive” throughout. In addition, the Potency result in the assay on GB4, in the assay with HB3, with JCK and in the assay on N140 was “inactive” in each case.

In the case of `CN(CCOc1ccc(NS(C)(=O)=O)cc1)CCc1ccc(NS(C)(=O)=O)cc1`, the Potency entry in the assay on CP291, in the assay on CP305, in the assay on CP315, in the assay on CP325, with CP329 and in the assay with CP335 was “inactive” each time. The Potency result in the assay on DFO2036, in the assay with DIV14, with DIV17, in the assay on DIV30, in the assay on Dd2 and in the assay with ECU was “inactive” in each case. In addition, the Potency result in the assay on FAB9, with GB4, in the assay on HB3, with ICS, in the assay with JCK and in the assay on N140 was “inactive” each time.

For `O=c1c(O)c(-c2ccc(O)c(O)c2)oc2cc(O)cc(O)c12`, the Potency was 15.1 µM (active) in the assay with DIV14, 12 µM (active) with GB4 and 7.94 µM (active) with ICS. For the same compound, the Potency result with ECU, with JCK and with N140 was “inactive” each time.

In the case of `COc1nc(C)nc(Cl)c1NC1=NCCN1`, the Potency entry in the assay with CP291, in the assay on CP305, in the assay on CP315, in the assay with CP325, in the assay with CP329 and in the assay on CP335 was “inactive” in each case. The Potency result in the assay with DFO2036, in the assay on DIV14, with DIV17, in the assay with DIV30, in the assay with Dd2 and with ECU was “inactive” in each case. In addition, the Potency entry in the assay on FAB9, with GB4, in the assay with HB3, with ICS, with JCK and with N140 was “inactive” in each case.

As to `CCCCc1oc2ccccc2c1C(=O)c1cc(I)c(OCCN(CC)CC)c(I)c1`, the Potency result in the assay with CP315 is “inactive”. The Potency is 9.53 µM (active) with CP335; 7.57 µM (active) in the assay on DIV14; 13.5 µM (active) in the assay with DIV17; 8.49 µM (active) in the assay on DIV30; 11.2 µM (active) with Dd2; 8.91 µM (active) in the assay with ECU. Moreover, the Potency in the assay on GB4 was 9.53 µM (active); in the assay on HB3 it was 11.2 µM (active); with ICS it was 3.55 µM (active); in the assay with N140, 5.01 µM (active); in the assay on P93_24 it was 3.55 µM (active).

For `CC1(CN2CCC(n3c(=O)[nH]c4ccccc43)CC2)OCc2ccccc2-n2cccc21` (configuration not stated), the Potency result with CP315, with CP325, in the assay on CP329, with FAB9 and in the assay on JCK was “inactive” throughout. The Potency in the assay on DIV14 is 9.53 µM (active); in the assay on DIV17, 13.5 µM (active); in the assay on DIV30 it was 13.5 µM (active); with Dd2, 11.2 µM (active); with ECU, 10 µM (active); in the assay on ICS it was 3.98 µM (active). Besides, the values for the Potency with N140 and with P93_24 were 12.6 µM (active) and 11.2 µM (active), respectively.

As to `CC#C[C@]1(O)CC[C@H]2[C@@H]3CCC4=CC(=O)CCC4=C3[C@@H](c3ccc(N(C)C)cc3)C[C@@]21C`, the Potency in the assay with CP291 is 16.9 µM (active); with CP297, 12 µM (active); in the assay on CP305 it was 12 µM (active); in the assay with CP335, 13.5 µM (active); with DIV14, 12 µM (active); with DIV17, 8.49 µM (active). The Potency in the assay on DIV30 is 15.1 µM (active); in the assay with Dd2, 12.6 µM (active); in the assay with ECU, 8.91 µM (active); with GB4 it was 15.1 µM (active); in the assay on HB3, 12.6 µM (active); in the assay with ICS, 4.47 µM (active). Also, the figures for the Potency in the assay on N140 and with P93_24 were 8.91 µM (active) and 11.2 µM (active), respectively.

With `CC(C)NCC(O)COc1ccc(CCOCC2CC2)cc1` (configuration not stated), the Potency result in the assay with CP291, in the assay with CP297, with CP305, with CP315, in the assay with CP325 and with CP329 was “inactive” in each case. Also, the Potency entry with FAB9 and in the assay with JCK was “inactive” each time. For the same compound, the Potency in the assay on ICS was 5.01 µM (active).

Regarding `Nc1c2c(nc3ccccc13)CCCC2`, the Potency entry with CP315, with DIV30, in the assay on Dd2, in the assay on ECU, in the assay on FAB9 and in the assay on JCK was “inactive” each time. The Potency with DIV17 is 6.75 µM (active).

In the case of `CCOC(=O)Nc1ccc(NCc2ccc(F)cc2)nc1N`, the Potency with CP335 is 6.01 µM (active); in the assay with DIV14, 15.1 µM (active); with DIV17, 15.1 µM (active); in the assay with DIV30, 16.9 µM (active); in the assay on Dd2, 12.6 µM (active); in the assay on ECU, 11.2 µM (active). Further, the Potency in the assay with HB3 was 8.91 µM (active); with ICS, 6.31 µM (active); in the assay with JCK, 14.1 µM (active); with N140 it was 10 µM (active).

Regarding `CNCCCC12CCC(c3ccccc31)c1ccccc12`, the Potency entry with CP305, in the assay with CP315, with CP325, in the assay on CP329, in the assay on CP335 and in the assay with DFO2036 was “inactive” throughout. In addition, the Potency result with ECU, with FAB9, in the assay on HB3, in the assay with JCK and in the assay on N140 was “inactive” throughout. Moreover, the Potency was 10.7 µM (active) in the assay on DIV17 and 8.49 µM (active) in the assay on GB4.
